Test results: PubChem BioAssay (NCATS)
Records with an inconclusive call do not appear. Unless noted, calls follow the shape of the dose curve; as a rule, active = well fitted curve in either direction with a large enough effect (not every such curve was filed as active); inconclusive = small, poorly fitted or top-dose-only effect, or another doubt; inactive = flat fitted curve, though single readings scatter.

Tests used:
[1] = AP1 Signaling Pathway (AID 357); settings: ME-180 AP-1-bla reporter, EGF-induced, beta-lactamase ratio, 5 h; at 17.2 µM (top of the series) unless noted; also: % is scaled to controls: 0 for no effect and ±100 for the full control effect
How it was run: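 In this screen, ME-180 cells in Opti-MEM with 0.5% dialyzed FBS received EC50 EGF and compound titrations for 5 h. AP-1 reporter beta-lactamase was detected via CCF4 ratio, giving AC50 for positive and negative modulators.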

[2] = NFAT Signaling Pathway (AID 444); settings: Jurkat NFAT-bla M1, carbachol, beta-lactamase ratio, 5 h; at 17.2 µM (top of the series) unless noted;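 also: carbachol stimulus at about its EC50 of 1 µM final; % is scaled to controls: 0 for no effect and ±100 for the full control effect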
How it was run: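 Jurkat cells with NFAT-driven β-lactamase reporter and co-expressed M1 receptor, stimulated with carbachol (final 1 uM, ~EC50), compound titration, 5 h at 37 °C. CCF4 loaded 1 h at RT; 460/530 nm ratio gave %activity and AC50.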

[3] = Stat Signaling Pathway (AID 446); settings: ME-180 SIE beta-lactamase reporter, IL-6 stimulated, 5 h; at 17.2 µM (top of the series) unless noted;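 also: ME-180 cervical cancer cells given 40 pM IL-6 alongside compound; SIE-controlled beta-lactamase reporter measured as 460/530 nm FRET emission ratio; % is scaled to controls: 0 for no effect and ±100 for the full control effect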
How it was run: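 ME-180 cells carrying a SIE-driven beta-lactamase reporter are stimulated with 40 pM IL-6 for 5 h at 37C in the presence of compound. The 460/530 nm FRET substrate ratio is read after 2.5 h at RT. Data are normalised to 300 pM IL-6 and to 125 nM JAK inhibitor controls.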

[4] = target: Glucocorticoid receptor (Homo sapiens) (UniProt P04150); test: GR-GFP Redistribution (AID 450;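 active = compounds whose dose series gives a full or clear partial fitted curve of increased nuclear translocation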; also: potency is read from the fitted curve at half-maximal effect)
Chain of Glucocorticoid receptor (Homo sapiens) (P04150 whole entry, looked up): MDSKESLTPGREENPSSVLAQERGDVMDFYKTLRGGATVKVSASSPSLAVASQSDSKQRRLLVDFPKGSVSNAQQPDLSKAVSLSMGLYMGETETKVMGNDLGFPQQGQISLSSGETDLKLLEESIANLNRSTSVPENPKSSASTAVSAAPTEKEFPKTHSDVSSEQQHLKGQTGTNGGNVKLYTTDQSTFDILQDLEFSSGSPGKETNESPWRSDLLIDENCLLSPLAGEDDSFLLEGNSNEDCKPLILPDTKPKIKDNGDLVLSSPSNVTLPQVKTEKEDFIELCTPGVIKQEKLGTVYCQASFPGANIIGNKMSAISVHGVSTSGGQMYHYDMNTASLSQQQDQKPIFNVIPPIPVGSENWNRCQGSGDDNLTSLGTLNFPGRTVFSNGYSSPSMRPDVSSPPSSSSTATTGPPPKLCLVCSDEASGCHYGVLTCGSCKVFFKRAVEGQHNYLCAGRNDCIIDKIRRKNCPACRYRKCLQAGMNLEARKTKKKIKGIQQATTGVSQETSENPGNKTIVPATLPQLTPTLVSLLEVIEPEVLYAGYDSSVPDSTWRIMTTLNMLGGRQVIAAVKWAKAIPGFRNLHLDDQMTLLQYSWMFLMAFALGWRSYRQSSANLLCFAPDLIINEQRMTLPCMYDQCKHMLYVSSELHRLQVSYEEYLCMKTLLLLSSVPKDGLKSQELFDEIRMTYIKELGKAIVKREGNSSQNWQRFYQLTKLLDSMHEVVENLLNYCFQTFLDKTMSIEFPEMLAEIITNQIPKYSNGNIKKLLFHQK

Cn1c(-n2c(-c3ccco3)nc3ccccc3c2=O)nc2ccccc21
inactive: activity change, negative = inhibition [1] -5.43% | activity change, negative = inhibition [2] -6.94% | activity, negative = inhibition [3] 9.91% | Potency [4] > 20.6 µM

COCc1[nH]nc2c1C(c1cccc(OC)c1)C(C#N)=C(N)O2 (stereo not given)
inactive: activity change, negative = inhibition [1] -19.1% | activity change, negative = inhibition [2] -19.7% | activity, negative = inhibition [3] -11% | Potency [4] > 20.6 µM

CCOC(=O)NC1(C(F)(F)F)C(=O)NC(C)=C1C#N (stereo not given)
inactive: activity change, negative = inhibition [1] 26.2% | activity change, negative = inhibition [2] -4.71% | activity, negative = inhibition [3] 1.98% | Potency [4] > 20.6 µM

O=S(=O)(NCc1cccnc1)c1cccc2nsnc12
inactive: activity change, negative = inhibition [1] 6.05% | activity change, negative = inhibition [2] -11.1% | activity, negative = inhibition [3] 4.09% | Potency [4] > 20.6 µM

N#CCc1nc2c3c4c(sc3ncn2n1)CCCC4
inactive: activity change, negative = inhibition [1] -0.68% | activity change, negative = inhibition [2] -9.45% | activity, negative = inhibition [3] 5.72% | Potency [4] > 20.6 µM

CCN(CC)CCN1C(=O)C(=O)/C(=C(/O)c2ccc(F)cc2)C1c1ccncc1 (stereo not given)
inactive: activity change, negative = inhibition [1] -7.07% | activity change, negative = inhibition [2] 17.1% | activity, negative = inhibition [3] 1.89% | Potency [4] > 20.6 µM

c1ccc(-n2ncc3c(NCC4CCCO4)ncnc32)cc1 (stereo not given)
inactive: activity change, negative = inhibition [1] -4.47% | activity change, negative = inhibition [2] -15.8% | activity, negative = inhibition [3] 2.07% | Potency [4] > 20.6 µM

O=C1[C@@H]2[C@H](C(=O)N1n1cnnc1)[C@H]1C=C[C@@H]2C1
inactive: activity change, negative = inhibition [1] -2.82% | activity change, negative = inhibition [2] 1.6% | activity, negative = inhibition [3] 3.44% | Potency [4] > 20.6 µM

Cc1cc(C)n(C(=O)CNC(=O)C2COc3ccccc3O2)n1 (stereo not given)
inactive: activity change, negative = inhibition [1] 15.9% | activity change, negative = inhibition [2] -7.83% | activity, negative = inhibition [3] 24.9% | Potency [4] > 20.6 µM

COc1ccc(C2=Nn3c(nnc3-c3ccccc3)SC2)cc1OC
inactive: activity change, negative = inhibition [1] -10.8% | activity change, negative = inhibition [2] -10.8% | activity, negative = inhibition [3] 3.68% | Potency [4] > 20.6 µM

COc1ccccc1C1C(C#N)=C(N)Oc2cc(C)n(Cc3ccccn3)c(=O)c21 (stereo not given)
inactive: activity change, negative = inhibition [1] -12.5% | activity change, negative = inhibition [2] -9.78% | activity, negative = inhibition [3] -1.34% | Potency [4] > 20.6 µM

CCOc1cccc(-c2nn3c(-c4ccco4)nnc3s2)c1
inactive: activity change, negative = inhibition [1] -15.5% | activity change, negative = inhibition [2] -4.59% | activity, negative = inhibition [3] -0.495% | Potency [4] > 20.6 µM

O=C(CSc1nc2ccccc2s1)Nn1cnnc1
inactive: activity change, negative = inhibition [1] 3.59% | activity change, negative = inhibition [2] 2.13% | activity, negative = inhibition [3] 5.58% | Potency [4] > 20.6 µM

O=S(=O)(N[C@@H]1C[C@H]2CC[C@@H]1C2)c1cccs1
inactive: activity change, negative = inhibition [1] -5.92% | activity change, negative = inhibition [2] -11.3% | activity, negative = inhibition [3] -0.621% | Potency [4] > 20.6 µM

O=C(Nc1ccc(Cl)cn1)C1CCCN1S(=O)(=O)c1ccccc1 (stereo not given)
inactive: activity change, negative = inhibition [1] -9.31% | activity change, negative = inhibition [2] -4.11% | activity, negative = inhibition [3] -6.7% | Potency [4] > 20.6 µM

O=C(NCc1ccccc1)c1ccc(=O)[nH]n1
inactive: activity change, negative = inhibition [1] 2.35% | activity change, negative = inhibition [2] -2.12% | activity, negative = inhibition [3] 5.54% | Potency [4] > 20.6 µM

Cc1cc(=O)oc(C)c1C(=O)NC12CC3CC(CC(C3)C1)C2
inactive: activity change, negative = inhibition [1] -5.66% | activity change, negative = inhibition [2] 1.02% | activity, negative = inhibition [3] 1.82% | Potency [4] > 20.6 µM

O=C(CCN1CCCCC1)Nc1cccc(Cl)c1
inactive: activity change, negative = inhibition [1] 7.3% | activity change, negative = inhibition [2] -23.2% | activity, negative = inhibition [3] -0.895% | Potency [4] > 20.6 µM

COc1ccccc1C(=O)NCC(=O)n1nc(C)cc1C
inactive: activity change, negative = inhibition [1] -3.59% | activity change, negative = inhibition [2] -5.21% | activity, negative = inhibition [3] 10.4% | Potency [4] > 20.6 µM

COC(=O)c1cc(Br)c(=O)n(-c2cc(C)on2)c1
inactive: activity change, negative = inhibition [1] 8.72% | activity change, negative = inhibition [2] 12.9% | activity, negative = inhibition [3] 7.11% | Potency [4] > 20.6 µM

CCOC(=O)c1c(-c2cccs2)csc1NC(=O)CCCC(=O)O
inactive: activity change, negative = inhibition [1] -7.6% | activity change, negative = inhibition [2] -2.47% | activity, negative = inhibition [3] -0.962% | Potency [4] > 20.6 µM

CC(C)c1nc(N2CCOCC2)c(C#N)c2c1CCC2
inactive: activity change, negative = inhibition [1] -24.1% | activity change, negative = inhibition [2] -23.6% | activity, negative = inhibition [3] -8.37% | Potency [4] > 20.6 µM

Cc1c(Cl)c(C(F)(F)F)nn1CC(=O)N1CCSCC1
inactive: activity change, negative = inhibition [1] 9.46% | activity change, negative = inhibition [2] 0.195% | activity, negative = inhibition [3] 5.37% | Potency [4] > 20.6 µM

CCOC(=O)c1oc2cc(O)cc(C)c2c(=O)c1-c1cscn1
inactive: activity change, negative = inhibition [1] 0.0813% | activity change, negative = inhibition [2] 11.5% | activity, negative = inhibition [3] -0.432% | Potency [4] > 20.6 µM

COc1ccc(-n2c(=O)c3c4c(sc3n3c(C)nnc23)CC(C)CC4)cc1 (stereo not given)
inactive: activity change, negative = inhibition [1] -0.998% | activity change, negative = inhibition [2] -0.396% | activity, negative = inhibition [3] 10.9% | Potency [4] > 20.6 µM
